Data taken from PubChem BioAssay (Tox21).
Where “and” joins values, the source holds several entries; their conditions need not be identical. Equal entries are not always repeated. Records with an inconclusive call do not appear. Unmarked numbers belong to inactive results. Calls of active or inactive are those of the source. Calls follow the shape of the dose curve; as a rule, active = well fitted inhibition curve with a large enough effect in the repeat runs; inconclusive = weak or mixed curves; inactive = no such curve, though single readings can be large or run the other way.

Molecular target: Cytochrome P450 3A4 (Homo sapiens) (UniProt P08684)
Sequence (P08684 whole entry, looked up): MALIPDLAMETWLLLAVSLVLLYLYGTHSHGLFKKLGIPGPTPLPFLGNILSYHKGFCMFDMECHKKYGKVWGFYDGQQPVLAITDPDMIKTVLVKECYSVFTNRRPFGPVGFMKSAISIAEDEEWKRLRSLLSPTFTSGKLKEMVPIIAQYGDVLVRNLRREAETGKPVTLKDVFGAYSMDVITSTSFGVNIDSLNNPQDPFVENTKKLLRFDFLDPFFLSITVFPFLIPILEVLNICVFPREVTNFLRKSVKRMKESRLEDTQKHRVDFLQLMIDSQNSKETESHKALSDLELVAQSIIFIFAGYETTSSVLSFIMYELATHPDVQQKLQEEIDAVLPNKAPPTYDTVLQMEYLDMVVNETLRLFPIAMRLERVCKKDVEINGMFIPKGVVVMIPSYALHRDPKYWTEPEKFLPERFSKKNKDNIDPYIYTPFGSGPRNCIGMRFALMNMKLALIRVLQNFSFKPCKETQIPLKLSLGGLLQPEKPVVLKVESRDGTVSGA
Assay: Cytochrome P450 Family 3 Subfamily A Member 4 (CYP3A4) small molecule antagonists: luciferase reporter qHTS assay (AID 1671201); also: nearly all actives have a fitted effect of over 50% in size
Conditions: P450-Glo CYP3A4 enzyme, luciferin luminescence, 1 h; series mostly up to 115 µM; activity change, negative = inhibition: at the top concentration
Summary of the method: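 Room-temperature assay throughout: 10 min compound–enzyme/substrate preincubation, 1 h reaction after NADPH regeneration solution, 20 min detection. Luciferin formed from proluciferin substrate is quantified by luminescence.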
% is scaled to controls: 0 for no effect and ±100 for the full control effect; potency is read from the fitted curve at half-maximal effect.

Row | SMILES | activity change, negative = inhibition | Potency
1 | Cc1ccccc1 | 11.1% | –
2 | O=C(Cc1ccccc1)c1ccccc1 | 77.9% | –
3 | CCCCNC(=O)OCC#CI | – | 3.54 µM (active) and 5.64 µM (active)
4 | C[N+](C)(C)CCOC(=O)C(O)(c1ccccc1)c1ccccc1 | 1.69% [at 52.9 µM] | –
5 | OCC1CO1 (centres undefined) | – | inactive
6 | C#CC(O)(C=CCl)CC (centres undefined) | 0.0583% [at 52.9 µM] | –
7 | C1CS1 | -26.5% | –
8 | Nc1ccc2c(c1)Cc1ccccc1-2 | – | 14.1 µM (active)
9 | CCCC[N+](CCCC)(CCCC)CCCC | 4.42% | –
10 | Nc1cccc2ccccc12 | – | 35.6 µM (active)
11 | Cc1ccc2c(C)cccc2c1 | 14.6% | –
12 | CC(C)[C@@H](C(=O)O[C@@H](C#N)c1cccc(Oc2ccccc2)c1)c1ccc(Cl)cc1 | -20.2% | –
13 | CCOP(=O)(O)C(N)=O | 0.486% | –
14 | CCCSP(=S)(OCC)Oc1ccc(SC)cc1 (centres undefined) | – | 3.17 µM (active)
15 | Clc1ccccc1 | 14.2% | –
16 | CCC1(C2=NCCN2)Cc2ccccc2O1 (centres undefined) | 3.37% [at 52.9 µM] | –
17 | O=P(OCC(Br)CBr)(OCC(Br)CBr)OCC(Br)CBr (centres undefined) | – | 2.55 µM (active) and 7.56 µM (active)
18 | OC[P+](CO)(CO)CO | – | inactive
19 | CC1(C)CC(=O)CC(C)(C)N1[O] | -8.75% | –
20 | COC1=CC(=O)O[C@@H](/C=C/c2ccc3c(c2)OCO3)C1 | – | 4.81 µM (active)

Row | SMILES | activity change, negative = inhibition | Potency
21 | CCc1cnc(C2=NC(C)(C(C)C)C(=O)N2)c(C(=O)O)c1 (centres undefined) | – | inactive
22 | CC(C)(C)CC(C)(C)c1ccc(O)cc1 | – | inactive
23 | CCCCC(CC)COC(=O)c1c(Br)c(Br)c(Br)c(Br)c1C(=O)OCC(CC)CCCC (centres undefined) | 0.435% [at 52.9 µM] | –
24 | C[C@]12CC[C@H]3[C@@H](CCC4=CC(=O)CC[C@@H]43)[C@@H]1CC[C@@H]2OC(=O)CCc1ccccc1 | -28.7% [at 52.9 µM] | –
25 | C=C(C)C(=O)OCCCCOC(=O)C(=C)C | -3.33% | –
26 | Nc1c(Br)cc(Br)c2c1C(=O)c1ccccc1C2=O | 1.74% [at 23.6 µM] | –
27 | CCCCCBr | -10.7% | –
28 | O=C(O)C(F)(F)C(F)(F)C(F)(F)C(F)(F)C(F)(F)C(F)(F)C(F)(F)C(F)(F)F | 19.8% | –
29 | O=C(O)COc1cc(Cl)c(Cl)cc1Cl | – | inactive
30 | O=S(=O)(c1ccccc1)c1ccccc1 | 78.2% | –
31 | O=C(O)c1ccc(=O)[nH]c1 | 1.97% [at 52.9 µM] | –
32 | CCOP(=S)(OCC)SCSc1cc(Cl)ccc1Cl | 0.718% | –
33 | CCCCC(CC)CO[N+](=O)[O-] (centres undefined) | 3.87% | –
34 | COc1cc(C[C@@H](C)N)c(OC)cc1Br | 1.92% | –
35 | O=C1NC(=O)C(=O)C(=O)N1 | 7.68% | –
36 | CC(C)C1(C)N=C(c2ncccc2C(=O)O)NC1=O (centres undefined) | -4.99% | –
37 | O=CC=O | 4.73% | –
38 | CN1CC[C@]23c4c5ccc(O)c4O[C@H]2[C@@H](O)CC[C@H]3[C@H]1C5 | 1.29% | –
39 | O=C(Cc1ccccc1)OCCc1ccccc1 | -15.1% | –
